# In PubChem BioAssay (EPA / NIEHS):
# Values joined by “and” are separate entries in the source; they are usually repeats but may differ in a detail not shown here. Equal entries are not always repeated. Inconclusive results are not listed. Some structures have more than one record in an assay (separate samples or runs), and their calls can disagree. Active and inactive are the calls of the source. The calls were made as follows: active = hit-call score of the fitted dose curve at least 0.9, where 1 is the maximum; inconclusive = response in the unintended direction; inactive = score below 0.9.
# Legend:
# [1] = system: guinea pig Muscarinic, Peripheral (Mperiperal) Receptor, Non-selective Binding, gene 100379235; test: NVS_GPCR_gMPeripheral_NonSelective: NovaScreen (NVS) G Protein-Coupled Receptor Assay for guinea pig Muscarinic, Peripheral (Mperiperal) Receptor, Non-selective Binding (AID 2283250)
# Outline: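 Screened in duplicate at 25 uM, hits retested in concentration series to 50 uM max, using bladder membrane radioligand displacement from guinea pig. Filtration and scintillation counting 1 h post-dose, fitted relative to DMSO.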
# [2] = target: human Serotonin, 5-Hydroxytryptamine Receptor 7 (5HT7), HTR7 (gene 3363) (UniProt P34969); test: NVS_GPCR_h5HT7: NovaScreen (NVS) G Protein-Coupled Receptor Assay for human Serotonin, 5-Hydroxytryptamine Receptor 7 (5HT7) (AID 2283255);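 also: hits reduce specific radioligand binding relative to DMSO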
# human Serotonin, 5-Hydroxytryptamine Receptor 7 (5HT7), HTR7 (gene 3363), sequence (P34969 whole entry, looked up): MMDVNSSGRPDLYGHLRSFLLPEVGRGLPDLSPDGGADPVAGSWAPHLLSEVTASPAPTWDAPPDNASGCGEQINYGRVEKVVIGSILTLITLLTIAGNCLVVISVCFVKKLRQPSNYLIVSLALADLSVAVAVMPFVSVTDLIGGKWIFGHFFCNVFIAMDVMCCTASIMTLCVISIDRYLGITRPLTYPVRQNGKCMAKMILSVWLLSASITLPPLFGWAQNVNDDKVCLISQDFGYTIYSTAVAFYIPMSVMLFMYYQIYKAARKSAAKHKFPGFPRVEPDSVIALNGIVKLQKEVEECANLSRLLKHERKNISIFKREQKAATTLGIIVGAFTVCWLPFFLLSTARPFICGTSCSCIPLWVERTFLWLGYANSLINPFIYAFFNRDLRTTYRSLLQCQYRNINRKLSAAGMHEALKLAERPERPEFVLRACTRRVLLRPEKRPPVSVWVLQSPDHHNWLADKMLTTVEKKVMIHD
# Outline: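 Filter-bound radioactivity counted after 1 h, with loss of specific radioligand binding fitted against DMSO. Membrane protein came from CHO cells expressing human 5HT7. Chemicals were tested first at 25 uM in duplicate, then in concentration series if active.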
# [3] = target: human Adenosine A1 Receptor (AdoRA1), ADORA1 (gene 134) (UniProt P30542); test: NVS_GPCR_hAdoRA1: NovaScreen (NVS) G Protein-Coupled Receptor Assay for human Adenosine A1 Receptor (AdoRA1) (AID 2283254)
# human Adenosine A1 Receptor (AdoRA1), ADORA1 (gene 134), sequence (P30542 whole entry, looked up): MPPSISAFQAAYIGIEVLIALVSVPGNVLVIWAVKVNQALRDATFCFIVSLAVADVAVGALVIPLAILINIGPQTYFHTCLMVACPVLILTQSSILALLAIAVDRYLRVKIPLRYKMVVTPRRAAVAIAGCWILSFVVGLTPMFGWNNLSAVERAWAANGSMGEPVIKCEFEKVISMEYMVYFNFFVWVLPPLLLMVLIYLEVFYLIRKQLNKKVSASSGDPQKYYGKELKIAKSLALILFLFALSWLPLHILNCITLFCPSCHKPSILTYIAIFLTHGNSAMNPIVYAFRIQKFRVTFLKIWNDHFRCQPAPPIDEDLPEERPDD
# Outline: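 Radioligand binding was run on human cortical membranes, cell-free, with filter-based scintillation counting 1 h after dosing. The primary screen was duplicate at 25 uM, followed by concentration series. Signal loss versus DMSO was fitted positive-direction.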
# [4] = target: human Adenosine A2a Receptor (AdoRA2a), ADORA2A (gene 135) (UniProt P29274); test: NVS_GPCR_hAdoRA2a: NovaScreen (NVS) G Protein-Coupled Receptor Assay for human Adenosine A2a Receptor (AdoRA2a) (AID 2283256)
# human Adenosine A2a Receptor (AdoRA2a), ADORA2A (gene 135), sequence (P29274 whole entry, looked up): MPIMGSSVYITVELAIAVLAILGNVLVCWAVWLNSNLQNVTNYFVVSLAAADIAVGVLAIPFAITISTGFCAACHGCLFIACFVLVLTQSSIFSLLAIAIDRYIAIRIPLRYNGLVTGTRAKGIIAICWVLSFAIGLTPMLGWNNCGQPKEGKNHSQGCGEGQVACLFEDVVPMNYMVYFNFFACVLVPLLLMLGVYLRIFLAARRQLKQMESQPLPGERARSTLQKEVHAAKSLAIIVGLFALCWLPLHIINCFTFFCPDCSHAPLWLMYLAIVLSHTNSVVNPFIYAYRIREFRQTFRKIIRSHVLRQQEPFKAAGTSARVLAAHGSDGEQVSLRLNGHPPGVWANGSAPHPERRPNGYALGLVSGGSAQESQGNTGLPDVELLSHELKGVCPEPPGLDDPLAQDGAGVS
# Outline: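 Compounds screened in duplicate at 25 uM, with actives followed up in concentration series, for displacement of a radioligand from HEK293-derived receptor protein. Bound counts read by filter scintillation at 1.5 hours, DMSO as baseline.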
# [5] = target: human Adrenergic, Alpha 2c Receptor (Adra2C), ADRA2C (gene 152) (UniProt P18825); test: NVS_GPCR_hAdra2C: NovaScreen (NVS) G Protein-Coupled Receptor Assay for human Adrenergic, Alpha 2c Receptor (Adra2C) (AID 2283259)
# human Adrenergic, Alpha 2c Receptor (Adra2C), ADRA2C (gene 152), sequence (P18825 whole entry, looked up): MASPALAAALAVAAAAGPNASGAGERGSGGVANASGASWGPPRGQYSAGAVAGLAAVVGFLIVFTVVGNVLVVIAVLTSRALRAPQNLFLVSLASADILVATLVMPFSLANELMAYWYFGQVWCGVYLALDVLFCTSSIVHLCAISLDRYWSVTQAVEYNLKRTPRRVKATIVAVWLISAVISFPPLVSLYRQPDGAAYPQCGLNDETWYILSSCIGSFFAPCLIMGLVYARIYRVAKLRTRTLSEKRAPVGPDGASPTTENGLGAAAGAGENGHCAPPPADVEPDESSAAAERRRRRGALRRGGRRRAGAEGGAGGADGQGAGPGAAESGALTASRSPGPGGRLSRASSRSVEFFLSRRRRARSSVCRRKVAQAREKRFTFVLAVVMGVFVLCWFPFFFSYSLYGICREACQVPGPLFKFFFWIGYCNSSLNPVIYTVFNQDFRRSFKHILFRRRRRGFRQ
# Outline: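 Screened first in duplicate at 25 uM, with actives then run as concentration series. Membranes from Sf9 cells were exposed for 1 h, and displacement of radioligand was counted after filtration, using DMSO as baseline.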
# [6] = target: human Serotonin, 5-Hydroxytryptamine Receptor 6 (5HT6), HTR6 (gene 3362) (UniProt P50406); test: NVS_GPCR_h5HT6: NovaScreen (NVS) G Protein-Coupled Receptor Assay for human Serotonin, 5-Hydroxytryptamine Receptor 6 (5HT6) (AID 2283253)
# human Serotonin, 5-Hydroxytryptamine Receptor 6 (5HT6), HTR6 (gene 3362), sequence (P50406 whole entry, looked up): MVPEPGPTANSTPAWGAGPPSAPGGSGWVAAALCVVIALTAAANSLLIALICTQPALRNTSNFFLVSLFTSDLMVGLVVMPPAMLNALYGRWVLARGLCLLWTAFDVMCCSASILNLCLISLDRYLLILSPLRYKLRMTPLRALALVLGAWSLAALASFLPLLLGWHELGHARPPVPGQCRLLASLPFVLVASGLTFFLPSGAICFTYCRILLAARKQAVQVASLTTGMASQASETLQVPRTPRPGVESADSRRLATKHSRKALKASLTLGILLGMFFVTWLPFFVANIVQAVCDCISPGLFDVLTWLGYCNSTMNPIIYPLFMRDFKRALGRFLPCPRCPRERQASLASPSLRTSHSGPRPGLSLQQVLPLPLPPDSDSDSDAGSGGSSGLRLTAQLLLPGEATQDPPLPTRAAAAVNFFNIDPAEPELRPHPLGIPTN
# Protocol: NVS_GPCR_h5HT6 is a biochemical, single-readout assay that uses extracted gene-proteins from HEK293 in a cell-free assay. Measurements were taken 1 hour after chemical dosing in a 96-well plate.NVS_GPCR_h5HT6 is one of one assay component(s) measured or calculated from the NVS_GPCR_h5HT6 assay. It is designed to make measurements of radioligand binding, a form of binding reporter, as detected with scintillation counting signals by Filter-based radiodetection technology.Data from the assay component NVS_GPCR_h5HT6 was analyzed into 1 assay endpoint. This assay endpoint, NVS_GPCR_h5HT6, was analyzed in the positive analysis fitting direction relative to DMSO as the negative control and baseline of activity. Using a type of binding reporter, loss-of-signal activity can be used to understand changes in the binding as they relate to the gene HTR6. Furthermore, this assay endpoint can be referred to as a primary readout, because the performed assay has only produced 1 assay endpoint. To generalize the intended target to other relatable targets, this assay endpoint is annotated to the gpcr intended target family, where the subfamily is rhodopsin-like receptor.
# Binding assays used specific radioligands (tritiated, iodinated) with non-radioactive competitive displacement ligands in agonist or antagonist protocols (as indicated) and various reference compounds and inhibitors to titrate specific binding to receptors and transporters. Most enzyme assays (CYPs, kinases, phosphatases, proteases, HDACs) used recombinant protein and specific substrates (fluorescence mostly, some colorimetric and radioactive) and inhibitors, followed by a biochemical separation of substrate and product. All assays for the biochemical HTS were initially run in duplicate at a single concentration (10 uM for CYP450 assays and 25 uM for all others). […] Each assay was run with positive and negative controls, and concurrent controls on every plate. […]
# [7] = target: guinea pig Opioid, Kappa 1 Receptor (OpiateK), OPRK1 (gene 100135587) (UniProt P41144); test: NVS_GPCR_gOpiateK: NovaScreen (NVS) G Protein-Coupled Receptor Assay for guinea pig Opioid, Kappa 1 Receptor (OpiateK) (AID 2283252);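 also: radioligand displacement from kappa opioid receptor in guinea pig cerebellar membranes; active means reduced radioligand binding relative to DMSO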
# guinea pig Opioid, Kappa 1 Receptor (OpiateK), OPRK1 (gene 100135587), sequence (P41144 whole entry, looked up): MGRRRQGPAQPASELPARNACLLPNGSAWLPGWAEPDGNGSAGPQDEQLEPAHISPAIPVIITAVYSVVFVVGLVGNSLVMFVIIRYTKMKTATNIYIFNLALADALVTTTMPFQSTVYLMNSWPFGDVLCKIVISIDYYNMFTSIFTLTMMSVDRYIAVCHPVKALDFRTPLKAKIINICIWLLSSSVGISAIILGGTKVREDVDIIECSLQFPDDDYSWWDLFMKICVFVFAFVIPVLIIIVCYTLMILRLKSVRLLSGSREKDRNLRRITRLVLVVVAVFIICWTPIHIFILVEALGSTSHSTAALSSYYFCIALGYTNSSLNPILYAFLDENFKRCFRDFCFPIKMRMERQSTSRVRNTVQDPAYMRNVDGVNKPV
# Outline: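 Radioligand competition binding using guinea pig cerebellum membrane fraction; 2 h exposure; filter radiodetection. Single concentration 25 uM (duplicate), follow-up concentration-response for actives.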
# [8] = target: human Serotonin, 5-Hydroxytryptamine Receptor 5A (5HT5A), HTR5A (gene 3361) (UniProt P47898); test: NVS_GPCR_h5HT5A: NovaScreen (NVS) G Protein-Coupled Receptor Assay for human Serotonin, 5-Hydroxytryptamine Receptor 5A (5HT5A) (AID 2283251)
# human Serotonin, 5-Hydroxytryptamine Receptor 5A (5HT5A), HTR5A (gene 3361), sequence (P47898 whole entry, looked up): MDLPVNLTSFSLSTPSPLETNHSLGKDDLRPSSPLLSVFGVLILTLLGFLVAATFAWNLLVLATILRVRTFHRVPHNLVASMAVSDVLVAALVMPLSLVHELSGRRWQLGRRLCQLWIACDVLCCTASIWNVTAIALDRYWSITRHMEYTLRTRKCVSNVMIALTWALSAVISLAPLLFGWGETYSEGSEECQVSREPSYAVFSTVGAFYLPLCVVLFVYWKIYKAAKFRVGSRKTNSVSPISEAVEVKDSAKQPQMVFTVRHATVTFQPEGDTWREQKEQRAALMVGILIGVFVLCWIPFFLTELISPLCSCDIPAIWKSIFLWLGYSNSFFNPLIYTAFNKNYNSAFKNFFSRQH
# Outline: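 Membranes from HEK293 cells, radioligand binding read by filtration and scintillation after 1 h. Single-concentration duplicate testing at 25 uM, then concentration-response for actives; positive-direction fitting relative to DMSO.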
# [9] = target: human Adrenergic, Beta 1 Receptor (Adrb1), ADRB1 (gene 153) (UniProt P08588); test: NVS_GPCR_hAdrb1: NovaScreen (NVS) G Protein-Coupled Receptor Assay for human Adrenergic, Beta 1 Receptor (Adrb1) (AID 2283258)
# human Adrenergic, Beta 1 Receptor (Adrb1), ADRB1 (gene 153), sequence (P08588 whole entry, looked up): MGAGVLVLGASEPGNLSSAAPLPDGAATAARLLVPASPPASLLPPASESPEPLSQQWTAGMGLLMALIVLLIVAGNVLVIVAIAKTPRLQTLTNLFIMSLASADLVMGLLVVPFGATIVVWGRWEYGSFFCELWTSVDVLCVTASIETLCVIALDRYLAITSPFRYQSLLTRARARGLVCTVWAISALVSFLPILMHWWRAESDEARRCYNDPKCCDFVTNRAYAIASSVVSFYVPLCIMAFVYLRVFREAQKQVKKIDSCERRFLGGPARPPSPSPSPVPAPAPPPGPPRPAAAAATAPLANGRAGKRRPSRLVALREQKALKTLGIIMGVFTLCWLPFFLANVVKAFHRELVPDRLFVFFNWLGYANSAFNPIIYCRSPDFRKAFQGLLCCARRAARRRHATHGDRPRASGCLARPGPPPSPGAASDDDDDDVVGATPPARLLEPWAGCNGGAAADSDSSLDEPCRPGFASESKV
# Outline: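 Membranes/protein extracted from human neuroepithelioma cells, radioligand competition binding read by filtration and scintillation 2 h post-dose. Single 25 uM duplicate screen, then concentration-response follow-up; DMSO as negative control.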
# [10] = target: human Adrenergic, Alpha 2A Receptor (Adra2A), ADRA2A (gene 150) (UniProt P08913); test: NVS_GPCR_hAdra2A: NovaScreen (NVS) G Protein-Coupled Receptor Assay for human Adrenergic, Alpha 2A Receptor (Adra2A) (AID 2283257)
# human Adrenergic, Alpha 2A Receptor (Adra2A), ADRA2A (gene 150), sequence (P08913 whole entry, looked up): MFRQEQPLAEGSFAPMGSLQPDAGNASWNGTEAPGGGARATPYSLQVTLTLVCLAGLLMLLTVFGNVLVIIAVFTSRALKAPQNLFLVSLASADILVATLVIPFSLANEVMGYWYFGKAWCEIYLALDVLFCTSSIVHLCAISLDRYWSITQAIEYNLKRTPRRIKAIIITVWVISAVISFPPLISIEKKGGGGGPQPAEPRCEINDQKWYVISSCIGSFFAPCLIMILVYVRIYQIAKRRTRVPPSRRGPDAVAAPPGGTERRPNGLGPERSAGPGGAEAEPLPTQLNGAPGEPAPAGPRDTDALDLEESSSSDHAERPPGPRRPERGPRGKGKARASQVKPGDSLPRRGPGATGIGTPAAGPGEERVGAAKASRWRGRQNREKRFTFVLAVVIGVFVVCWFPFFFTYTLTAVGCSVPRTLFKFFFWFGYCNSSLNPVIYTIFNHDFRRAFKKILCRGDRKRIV
# Outline: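 Displacement of a specific radioligand from HT29 membrane protein was counted by filter scintillation after 1 h. Compounds were screened in duplicate at 25 uM, and actives were retested in concentration series. Fitting was positive-direction against DMSO.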
smiles,measurement,setting,value
CCCOC(=O)NCCCN(C)C,outcome,[1],inactive
S=C(S)NCCNC(=S)S.[Mn+2].[S-]C([S-])=NCCN=C([S-])[S-].[Zn+2],AC50,[2],2.48 µM (active) and 5.86 µM (active) and 2.62 µM (active)
same,outcome,[2],inactive
COC(=O)c1cccc(C)c1S(=O)(=O)NC(=O)Nc1nc(OCC(F)(F)F)nc(N(C)C)n1,AC50,[3],10.4 µM (active)
same,AC50,[4],6.04 µM (active)
CCOC(=O)C(C)Oc1ccc(Oc2nc3ccc(Cl)cc3o2)cc1 (stereo unspecified),outcome,[5],inactive
CCOC(=O)[C@H](C)Oc1ccc(Oc2nc3ccc(Cl)cc3o2)cc1,outcome,[5],inactive
O=C(c1ccc(O)cc1O)c1ccc(O)cc1O,AC50,[6],4.96 µM (active)
same,AC50,[3],11 µM (active)
same,outcome,[4],inactive
CCCCC(CC)COC(=O)c1ccccc1C(=O)O (stereo unspecified),outcome,[3],inactive
Cc1nn(C)c(Oc2ccccc2)c1C=NOCc1ccc(C(=O)OC(C)(C)C)cc1,AC50,[2],6.64 µM (active)
CC(C)(C)[C@@H](O)[C@@H](Cc1ccc(Cl)cc1)n1cncn1,outcome,[7],inactive
Oc1ccc(C(c2ccc(O)cc2)C(Cl)(Cl)Cl)cc1,AC50,[8],6.9 µM (active)
same,AC50,[6],0.18 µM (active)
same,outcome,[3],inactive
same,AC50,[2],6.91 µM (active)
same,outcome,[9],inactive
same,AC50,[5],6.88 µM (active)
C=CCOC(Cn1ccnc1)c1ccc(Cl)cc1Cl (stereo unspecified),AC50,[7],12.2 µM (active)
same,AC50,[10],16.4 µM (active)
N#CSCSc1nc2ccccc2s1,AC50,[1],7.3 µM (active)
same,AC50,[10],4.68 µM (active)
CC(C)(c1ccc(O)cc1)c1ccc(O)cc1,outcome,[7],inactive
same,AC50,[3],11.9 µM (active) and 1.83 µM (active)
same,outcome,[2],inactive
same,outcome,[9],inactive
same,outcome,[5],inactive
CCCOC(=O)c1ccc(C(=O)OCCC)nc1,AC50,[4],15.2 µM (active)
c1ccc2[nH]c(-c3cscn3)nc2c1,AC50,[4],4.91 µM (active)
COC(=O)CSc1cc(N=c2sc(=O)n3n2CCCC3)c(F)cc1Cl,outcome,[10],inactive
N[C@@H](Cc1cc(I)c(Oc2ccc(O)c(I)c2)c(I)c1)C(=O)O,AC50,[6],6.06 µM (active)
same,AC50,[3],0.554 µM (active)
CC(=O)S[C@@H]1CC2=CC(=O)CC[C@]2(C)[C@H]2CC[C@@]3(C)[C@@H](CC[C@@]34CCC(=O)O4)[C@H]12,AC50,[7],13.2 µM (active)
CCOC(=O)C(C)Oc1ccc(Oc2cnc3cc(Cl)ccc3n2)cc1 (stereo unspecified),outcome,[8],inactive
same,outcome,[5],inactive
CC1(C)C(C=C(Cl)Cl)C1C(=O)OCc1cccc(Oc2ccccc2)c1 (stereo unspecified),outcome,[2],inactive
CCNc1nc(N)nc(Cl)n1,outcome,[8],inactive
same,AC50,[3],0.207 µM (active)
same,AC50,[4],9.05 µM (active)
CCCCOC(=O)[C@@H](C)Oc1ccc(Oc2ccc(C(F)(F)F)cn2)cc1,outcome,[2],inactive
CC(C)CCCCCCc1ccc(O)cc1,outcome,[4],inactive
same,AC50,[9],38 µM (active)
CCCCCCC(C)OC(=O)COc1nc(F)c(Cl)c(N)c1Cl (stereo unspecified),outcome,[2],inactive
CCCCCOC(=O)COc1cc(N2C(=O)C3=C(CCCC3)C2=O)c(F)cc1Cl,outcome,[3],inactive
C[C@]12CC[C@@H]3c4ccc(O)cc4C[C@@H](CCCCCCCCCS(=O)CCCC(F)(F)C(F)(F)F)[C@H]3[C@@H]1CC[C@@H]2O (stereo partly specified),outcome,[8],inactive
